Test results published in PubChem BioAssay (EPA / NIEHS).
Where “and” joins values, the source holds several entries; their conditions need not be identical. Equal values may be shown once. Some compounds were tested as several samples or in several runs, with calls that do not always agree. Calls of active or inactive are those of the source. Rule for the calls: active = hit-call score of the fitted dose curve at least 0.9, where 1 is the maximum; inactive = score below 0.9.

Read-out: Macrophage colony-stimulating factor (MCSF), CSF1 (gene 1435)
Assay: BSK_LPS_MCSF: BioMAP Diversity Plus: LPS Assay for Macrophage colony-stimulating factor (MCSF) Biomarker Activity (AID 2283083)
Conditions: primary human HUVEC with PBMC; actives raise or lower the signal
Outline: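 HUVEC–PBMC co-culture, M-CSF measured by ELISA 24 h after chemical dosing. Fitted in both directions relative to DMSO as negative control; overt cytotoxicity assessed by SRB total-protein staining in parallel cultures.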

Chain of Tumor necrosis factor (Homo sapiens) (P01375 whole entry, looked up): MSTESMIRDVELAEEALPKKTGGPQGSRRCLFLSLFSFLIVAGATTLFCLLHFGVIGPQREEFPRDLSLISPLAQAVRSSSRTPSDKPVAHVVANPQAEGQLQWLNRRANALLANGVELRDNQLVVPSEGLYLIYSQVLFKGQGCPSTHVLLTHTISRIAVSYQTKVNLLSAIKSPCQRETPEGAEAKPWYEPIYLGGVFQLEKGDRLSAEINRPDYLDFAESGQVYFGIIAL

| SMILES | AC50 | outcome |
| --- | --- | --- |
| C=CC(=O)OCC(F)(F)C(F)F | 30 µM (active) | inactive |
| COP(=O)(O)OC |  | inactive |
| O=C(O)C(F)(F)C(F)(F)C(=O)O |  | inactive |
| O=C(O)C=CC(F)(C(F)(F)F)C(F)(F)F |  | inactive |
| O=C(O)C(F)(F)OC(F)(F)C(F)(F)OC(F)(F)F |  | inactive |
| COP(N)(=S)OC |  | inactive |
| CCCCN(CCCC)SN(C)C(=O)Oc1cccc2c1OC(C)(C)C2 | 30.9 µM (active) |  |
| FC(F)(F)C(F)(C(F)(F)F)C(F)(F)C(F)(F)CC1CO1 (stereo not drawn) |  | inactive |
| CCOP(=S)(OCC)SCS(=O)(=O)CC |  | inactive |
| CC(C)Nc1ccc(Nc2ccccc2)cc1 | 8.91 µM (active) |  |
| CC(O)C(F)(F)C(F)(F)F (stereo not drawn) |  | inactive |
| CCN(CC)c1ccccc1 |  | inactive |
| O=C(O)C(F)(OC(F)(F)C(F)(F)C(F)(F)F)C(F)(F)F (stereo not drawn) |  | inactive |
| ClC(Cl)c1ccccc1 |  | inactive |
| Cc1ccc2c(c1N)C(=O)c1ccccc1C2=O |  | inactive |
| O=S1(=O)OCC2C(CO1)C1(Cl)C(Cl)=C(Cl)C2(Cl)C1(Cl)Cl (stereo not drawn) |  | inactive |
| O=P(Oc1ccccc1)(Oc1ccccc1)Oc1ccccc1 | 32.1 µM (active) |  |
| OCC(F)(F)OC(F)(F)C(F)(F)OC(F)(F)C(F)(F)OC(F)(F)F |  | inactive |
| OCC(F)(F)OC(F)(F)C(F)(F)OC(F)(F)C(F)(F)OC(F)(F)CO |  | inactive |
| [N-]=[N+]=[N-] |  | inactive |
| CSC(C)(C)C=NO |  | inactive |
| CCCCC(CC)COP(=O)(Oc1ccccc1)Oc1ccccc1 (stereo not drawn) | 8.19 µM (active) |  |
| CCCCc1ccccc1 |  | inactive |
| CCOP(=S)(NC(C)C)Oc1ccccc1C(=O)OC(C)C (stereo not drawn) |  | inactive |
| CCCN(CCC)c1c([N+](=O)[O-])cc(C(C)C)cc1[N+](=O)[O-] | 26.2 µM (active) |  |
| CCCCC(CC)COC(=O)c1c(Br)c(Br)c(Br)c(Br)c1C(=O)OCC(CC)CCCC (stereo not drawn) |  | inactive |
| CC(Cl)CN(C)C (stereo not drawn) |  | inactive |
| COC(=O)C(F)(F)C(F)(F)OC(F)(C(F)(F)F)C(F)(F)OC(F)=C(F)F (stereo not drawn) |  | inactive |

Read-out: Tissue Factor, F3 (gene 2152)
Assay: BSK_LPS_TissueFactor: BioMAP Diversity Plus: LPS Assay for Tissue Factor Biomarker Activity (AID 2283084)
Conditions: primary human HUVEC with PBMC; actives raise or lower the signal
Outline: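 Human umbilical vein endothelial cells co-cultured with PBMC were dosed with compound. Cell-surface CD142 was measured by ELISA 24 h later. Activity was fitted bidirectionally against DMSO, with SRB total-protein staining in parallel cultures for cytotoxicity.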

| SMILES | outcome | AC50 |
| --- | --- | --- |
| C=CC(=O)OCC(F)(F)C(F)F | inactive |  |
| COP(=O)(O)OC | inactive |  |
| O=C(O)C(F)(F)C(F)(F)C(=O)O | inactive |  |
| O=C(O)C=CC(F)(C(F)(F)F)C(F)(F)F | inactive |  |
| O=C(O)C(F)(F)OC(F)(F)C(F)(F)OC(F)(F)F | inactive |  |
| COP(N)(=S)OC | inactive |  |
| CCCCN(CCCC)SN(C)C(=O)Oc1cccc2c1OC(C)(C)C2 | inactive |  |
| FC(F)(F)C(F)(C(F)(F)F)C(F)(F)C(F)(F)CC1CO1 (stereo not drawn) | inactive |  |
| CCOP(=S)(OCC)SCS(=O)(=O)CC | inactive |  |
| CC(C)Nc1ccc(Nc2ccccc2)cc1 |  | 8.74 µM (active) |
| CC(O)C(F)(F)C(F)(F)F (stereo not drawn) | inactive | 5.95 µM (active) |
| CCN(CC)c1ccccc1 | inactive |  |
| O=C(O)C(F)(OC(F)(F)C(F)(F)C(F)(F)F)C(F)(F)F (stereo not drawn) | inactive | 1.41 µM (active) |
| ClC(Cl)c1ccccc1 | inactive |  |
| Cc1ccc2c(c1N)C(=O)c1ccccc1C2=O |  | 20 µM (active) |
| O=S1(=O)OCC2C(CO1)C1(Cl)C(Cl)=C(Cl)C2(Cl)C1(Cl)Cl (stereo not drawn) | inactive |  |
| O=P(Oc1ccccc1)(Oc1ccccc1)Oc1ccccc1 | inactive |  |
| OCC(F)(F)OC(F)(F)C(F)(F)OC(F)(F)C(F)(F)OC(F)(F)F | inactive | 49.8 µM (active) |
| OCC(F)(F)OC(F)(F)C(F)(F)OC(F)(F)C(F)(F)OC(F)(F)CO | inactive |  |
| [N-]=[N+]=[N-] | inactive |  |
| CSC(C)(C)C=NO | inactive |  |
| CCCCC(CC)COP(=O)(Oc1ccccc1)Oc1ccccc1 (stereo not drawn) | inactive |  |
| CCCCc1ccccc1 | inactive |  |
| CCOP(=S)(NC(C)C)Oc1ccccc1C(=O)OC(C)C (stereo not drawn) | inactive |  |
| CCCN(CCC)c1c([N+](=O)[O-])cc(C(C)C)cc1[N+](=O)[O-] | inactive |  |
| CCCCC(CC)COC(=O)c1c(Br)c(Br)c(Br)c(Br)c1C(=O)OCC(CC)CCCC (stereo not drawn) | inactive |  |
| CC(Cl)CN(C)C (stereo not drawn) | inactive |  |
| COC(=O)C(F)(F)C(F)(F)OC(F)(C(F)(F)F)C(F)(F)OC(F)=C(F)F (stereo not drawn) | inactive |  |

Read-out: Tumor necrosis factor (Homo sapiens) (UniProt P01375)
Assay: BSK_LPS_TNFa: BioMAP Diversity Plus: LPS Assay for Tumour Necrosis Factor alpha (TNFa) Biomarker Activity (AID 2283085);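 for AC50: TNFa protein level quantified by ELISA in the co-culture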
Conditions: primary human HUVEC with PBMC; actives raise or lower the signal
Outline: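 Human umbilical vein endothelial cells co-cultured with PBMC were exposed to test chemical and TNFa measured by ELISA 24 h after dosing. Bidirectional curve fitting was done relative to DMSO as negative control and baseline.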

| SMILES | AC50 | outcome |
| --- | --- | --- |
| C=CC(=O)OCC(F)(F)C(F)F | 54.6 µM (active) and 54 µM (active) |  |
| COP(=O)(O)OC |  | inactive |
| O=C(O)C(F)(F)C(F)(F)C(=O)O |  | inactive |
| O=C(O)C=CC(F)(C(F)(F)F)C(F)(F)F |  | inactive |
| O=C(O)C(F)(F)OC(F)(F)C(F)(F)OC(F)(F)F |  | inactive |
| COP(N)(=S)OC |  | inactive |
| CCCCN(CCCC)SN(C)C(=O)Oc1cccc2c1OC(C)(C)C2 | 35 µM (active) |  |
| FC(F)(F)C(F)(C(F)(F)F)C(F)(F)C(F)(F)CC1CO1 (stereo not drawn) |  | inactive |
| CCOP(=S)(OCC)SCS(=O)(=O)CC |  | inactive |
| CC(C)Nc1ccc(Nc2ccccc2)cc1 | 12.7 µM (active) |  |
| CC(O)C(F)(F)C(F)(F)F (stereo not drawn) |  | inactive |
| CCN(CC)c1ccccc1 |  | inactive |
| O=C(O)C(F)(OC(F)(F)C(F)(F)C(F)(F)F)C(F)(F)F (stereo not drawn) |  | inactive |
| ClC(Cl)c1ccccc1 |  | inactive |
| Cc1ccc2c(c1N)C(=O)c1ccccc1C2=O |  | inactive |
| O=S1(=O)OCC2C(CO1)C1(Cl)C(Cl)=C(Cl)C2(Cl)C1(Cl)Cl (stereo not drawn) |  | inactive |
| O=P(Oc1ccccc1)(Oc1ccccc1)Oc1ccccc1 | 3.97 µM (active) |  |
| OCC(F)(F)OC(F)(F)C(F)(F)OC(F)(F)C(F)(F)OC(F)(F)F | 50.8 µM (active) and 53.5 µM (active) |  |
| OCC(F)(F)OC(F)(F)C(F)(F)OC(F)(F)C(F)(F)OC(F)(F)CO |  | inactive |
| [N-]=[N+]=[N-] |  | inactive |
| CSC(C)(C)C=NO |  | inactive |
| CCCCC(CC)COP(=O)(Oc1ccccc1)Oc1ccccc1 (stereo not drawn) | 20 µM (active) |  |
| CCCCc1ccccc1 |  | inactive |
| CCOP(=S)(NC(C)C)Oc1ccccc1C(=O)OC(C)C (stereo not drawn) | 4.8 µM (active) |  |
| CCCN(CCC)c1c([N+](=O)[O-])cc(C(C)C)cc1[N+](=O)[O-] | 35.9 µM (active) |  |
| CCCCC(CC)COC(=O)c1c(Br)c(Br)c(Br)c(Br)c1C(=O)OCC(CC)CCCC (stereo not drawn) |  | inactive |
| CC(Cl)CN(C)C (stereo not drawn) |  | inactive |
| COC(=O)C(F)(F)C(F)(F)OC(F)(C(F)(F)F)C(F)(F)OC(F)=C(F)F (stereo not drawn) |  | inactive |
